Where “and” joins values, the source holds several entries; their conditions need not be identical. Equal values may be shown once. Compounds without any hit were thinned out: in the full panel of roughly 83,000, 20% have a hit.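 Growth was measured after 48 h exposure to one concentration of compound in 96-well plates. Values under 10 count as active.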 Calls of active or inactive are those of the source.
system: MDA-MB-468 breast; test: NCI-60 one-dose screen, 48 h (100 = growth as untreated, 0 = no growth, -100 = all killed); details: 10 µM unless noted

Which growth does the source give for O=C(NNc1nc2cc(F)c(F)cc2n2cccc12)c1ncccn1 here?
Its growth is 3.66% (active).

How did the growth turn out when COc1cccc(-c2nc3sccn3c2-c2ccnc(NCCCNS(=O)(=O)c3ccc(F)cc3)n2)c1 was run?
Its growth is 47.9% (inactive).

With O=S(=O)(Nc1ccc(F)c(Cl)c1)c1ccc(-c2cnc(C3CC3)o2)cc1 as the compound, how does the growth read?
The growth was -23.9% (active).

Which growth does the source give for CC(C)(CNC1CCCCC1)OC(=O)c1ccccc1 here?
Its growth is 94.3% (inactive).

Which growth does the source give for CN(C)c1ccc2nc3ccc(=[N+](C)C)c([N+](=O)[O-])c-3sc2c1 here?
Its growth is 0.864% (active).

Which growth does the source give for COc1cccc(-c2nn(-c3ccccc3)cc2-c2ccnc(NCCNC(=O)Nc3ccc(Cl)c(Cl)c3)c2)c1 here?
The growth was -17.4% (active).

For CC(C)CCOC(=O)c1ccccc1, which growth is on record?
Its growth is 115% (inactive).

COc1ccc(N(C)c2nc(N)nc3sc4c(c23)CCCC4)cc1 was tested. Which growth did it give?
Its growth is 19.4% (inactive).

FC(F)(F)Sc1ccc(/C=C/c2cc(/C=C/c3ccc(SC(F)(F)F)cc3)n(-c3ccccc3)n2)cc1 was tested. Which growth did it give?
The growth was 95.8% (inactive).

Cc1nc2cc(Nc3nc(Nc4ccc(F)cc4)nc(N4CCN(C)CC4)n3)ccc2n1Cc1ccccc1 was tested. Which growth did it give?
The growth was -32.7% (active).

For COc1ccc(-c2nc3sc(C)nn3c2-c2nc3cc(C)c(C)cc3[nH]2)cc1, which growth is on record?
Its growth is 113% (inactive).

For COc1cc(Nc2c3ccc(Cl)cc3nc3ccc(OC)cc23)c2ncccc2c1, which growth is on record?
The growth was 36.3% (inactive).

How did the growth turn out when CC(=O)Oc1cc(C(=O)O)cc(OC(C)=O)c1OC(C)=O was run?
The growth was 98.6% (inactive) and 108% (inactive).

For O=C1OC(Cc2ccccc2)C1c1ccccc1 (stereo not given), which growth is on record?
Its growth is 97.4% (inactive).

How did the growth turn out when O=C1C(c2ccccc2)C2C=CC(C2)N1O (stereo not given) was run?
Its growth is 98.9% (inactive).

From PubChem BioAssay (NCI)
